Measurements as given in PubChem BioAssay AID463173 (ICCB-Longwood Screening Facility, Harvard Medical School, 2010).
The whole screen tested about 52,000 compounds, of which about 4,300 (8.3%) were called active. The sample as a whole holds a higher share of actives than the screen did. A number with no mark means an inactive call. No stated cut-off is given here; in the data, active means survival mostly below about 52% (no sharp cut-off); inactive means mostly above about 56%.

test system: DeltatarO mutant; experiment: growth inhibition of S. aureus wild type versus tarO mutant, primary screen, teichoic acid synthesis inhibitors, RN4220, OD600 (AID 463173); conditions: OD600, 18 h, active compounds read low, screened at 18.75 µg/mL (by protocol)

With `COc1ccc(OC)c(CNC(=O)CN2N=C(c3ccc(Cl)cc3)CCC2=O)c1` as the molecule, how does the survival read?
The survival was 96%.

With `Cc1ccccc1Cn1c(=O)n(CCC(=O)NCc2ccco2)c(=O)c2sccc21` as the molecule, how does the survival read?
Its survival is 106%.

Which survival does the source give for `COc1cc2ccccc2cc1C(=O)Nc1ccc2oc(-c3ccc(Cl)cc3)nc2c1` here?
The survival was 59%.

How did the survival turn out when `COc1ccc(CCNC(=O)c2cc(=O)c3c(C)cc(C)cc3o2)cc1OC` was run?
The survival was 57%.

Which survival does the source give for `COc1ccc(-n2c(SCC(=O)NCc3ccco3)nc3c([nH]c4ccccc43)c2=O)cc1` here?
The survival was 102%.

With `CCOc1ccccc1NC(=O)c1cc(S(=O)(=O)NC2CCCC2)ccc1F` as the molecule, how does the survival read?
The survival was 81%.

`O=C(CN1CCN(Cc2ccccc2Cl)C1=O)NCc1ccccc1Cl` was tested. Which survival did it give?
The survival was 67%.

For `Cc1cc(N2CCCCC2)nc2ccc(NC(=O)/C=C/c3ccccc3Cl)cc12`, which survival is on record?
Its survival is 44% (active).

For `Cc1cccc(CC(=O)NCCc2sc3nc(-c4ccc(F)cc4)nn3c2C)c1`, which survival is on record?
The survival was 91%.

Which survival does the source give for `Cc1cccc(C)c1NC(=O)Cn1nc(C)c2sc3ccccc3c2c1=O` here?
Its survival is 99%.

How did the survival turn out when `Cc1ccc(C)c(Cn2c(=O)n(-c3ccccc3)c(=O)c3c4c(sc32)CCCC4)c1` was run?
The survival was 120%.

`COc1ccc(NC(=O)CCSc2nc(-c3ccco3)cc(C(F)(F)F)n2)cc1OC` was tested. Which survival did it give?
Its survival is 50%.

With `CC(C)c1ccc(NC(=O)C2CCCN2S(=O)(=O)c2ccc3nc(-c4ccccc4)[nH]c3c2)cc1` (stereo not given) as the molecule, how does the survival read?
The survival was 44%.

With `N#Cc1ccccc1CSc1nnc(-c2ccc(Br)cc2)o1` as the molecule, how does the survival read?
The survival was 92%.

How did the survival turn out when `Cc1cc(C)cc(N(CC(=O)NCc2ccco2)C(=O)c2snc(C(N)=O)c2N)c1` was run?
The survival was 93%.

With `Cc1ccc(NC(=O)COc2ccc3oc4c(c3c2)CCCC4)c(C)c1` as the molecule, how does the survival read?
The survival was 88%.

With `COc1ccc(-c2nc(C)c(CCNC(=O)C(=O)Nc3ccccc3OC)s2)cc1` as the molecule, how does the survival read?
The survival was 89%.

With `COc1cccc(CNC(=O)CN2C(=O)N(c3cccc(Cl)c3)S(=O)(=O)c3ccccc32)c1OC` as the molecule, how does the survival read?
The survival was 72%.

For `COc1cc(OC)c(Nc2nc3ccccc3nc2-n2nc(C)cc2C)cc1Cl`, which survival is on record?
The survival was 97%.

For `O=C(Cc1ccccc1)Nc1sc2c(c1C(=O)Nc1ccc(Br)cc1)CCC2`, which survival is on record?
The survival was 55%.

For `Cc1ccc(N2CC(NC(=O)Cc3cccs3)CC2=O)cc1C` (stereo not given), which survival is on record?
Its survival is 25% (active).

Which survival does the source give for `CCOC(=O)c1c(-c2cccs2)csc1NC(=O)C(F)(F)F` here?
The survival was 70%.

How did the survival turn out when `COc1ccc2c(CNCc3cccs3)c(C(=O)O)n(Cc3cccc(F)c3)c2c1` was run?
Its survival is 72%.

For `CCCOc1ccc(-c2nc(N3CCCCC3)c3ccccc3n2)cc1`, which survival is on record?
Its survival is -2% (active).

For `CCOc1ccc(C2=NC(c3cccs3)=Nc3ccc(CC)cc3N2)cc1OCC`, which survival is on record?
Its survival is 77%.

How did the survival turn out when `Cc1ccc(OCc2n[nH]c(=S)n2C2CCCCC2)cc1` was run?
The survival was 99%.

With `COc1cc(NC(=O)c2noc3c2CC(C(C)(C)C)CC3)cc(OC)c1OC` (stereo not given) as the molecule, how does the survival read?
The survival was 40% (active).

Which survival does the source give for `COc1ccc(/C=C/C(=O)Nc2sc3c(c2C(N)=O)CCC(C)C3)cc1OC` (stereo not given) here?
The survival was 34% (active).

Which survival does the source give for `COc1ccc(C(C(=O)NCc2cccs2)N(Cc2ccco2)C(=O)Cn2nnc(-c3cccs3)n2)cc1` (stereo not given) here?
The survival was 93%.

`CCN(CC)c1ccc(C(=O)Nc2ccc3nc(N(CC)CC)cc(C)c3c2)cc1` was tested. Which survival did it give?
Its survival is 52%.

Which survival does the source give for `[O-][n+]1onc2c1CCC1N(O)C(c3ccccc3)CC21O` (stereo not given) here?
The survival was 80%.

With `COC(=O)c1nnn(CC(=O)Nc2c(C)cccc2C)c1N` as the molecule, how does the survival read?
Its survival is 87%.

With `COc1ccc(C(=O)Nc2cccc(-c3cn4ccsc4n3)c2)c(OC)c1` as the molecule, how does the survival read?
Its survival is 70%.

With `COc1ccc(Cn2ccn(Cc3cccc(Cl)c3)c(=O)c2=O)cc1` as the molecule, how does the survival read?
Its survival is 112%.

With `COc1cc2c(cc1OC)C(COc1ccccc1OC)N(C(=O)COc1ccc(Cl)cc1)CC2` (stereo not given) as the molecule, how does the survival read?
The survival was 47% (active).

`COc1ccccc1NC(=O)c1c(-c2ccc(C)cc2)nnc2ccccc12` was tested. Which survival did it give?
Its survival is 105%.

`Cc1ccc(NC(=O)CSc2nc(-c3ccc(F)cc3)cc(C(F)(F)F)c2C#N)cc1` was tested. Which survival did it give?
The survival was 63%.

`COc1ccccc1CNC(=O)CSc1nc(=O)[nH]c2c1CCC2` was tested. Which survival did it give?
Its survival is 78%.

`CCOC(=O)c1cc2c(=O)n3ccccc3nc2n(CC2CCCO2)c1=NC(=O)c1ccc(F)cc1` (stereo not given) was tested. Which survival did it give?
Its survival is 54%.

With `CCCCCOc1ccccc1CN1C(=O)C(=O)c2cc(C)ccc21` as the molecule, how does the survival read?
The survival was 151%.

With `CCN1C(=O)C2C(c3ccc(OC)cc3)NC(CC)(C(=O)OC)C2C1=O` (stereo not given) as the molecule, how does the survival read?
The survival was 56%.

With `O=C(NCCc1ccccc1)c1ccc(CS(=O)Cc2ccc(Cl)cc2)o1` (stereo not given) as the molecule, how does the survival read?
Its survival is 74%.

`CC1CCN(S(=O)(=O)c2ccc3c(c2)oc(=O)n3CC(=O)O)CC1` was tested. Which survival did it give?
Its survival is 0% (active).

`COc1ccc(-c2cc(C(=O)NCCc3ccc(OC)c(OC)c3)c3ccccc3n2)cc1` was tested. Which survival did it give?
The survival was 48% (active).

Which survival does the source give for `COc1ccc(OC)c(CNc2ncnc3onc(C)c23)c1` here?
The survival was 129%.

Which survival does the source give for `Cc1cccc(CNC(=O)c2sc3ncnc(N(C)C4CCCCC4)c3c2C)c1` here?
The survival was 46% (active).

For `Cc1ccc(S(=O)(=O)c2nc(-c3ccc(F)cc3)oc2SCC(=O)c2ccccc2)cc1`, which survival is on record?
Its survival is 47% (active).

Which survival does the source give for `COc1nnc(-c2ccc(N3CCCCC3)c(NC(=O)c3ccc(Cl)cc3)c2)c2ccccc12` here?
The survival was 107%.

How did the survival turn out when `CCN(CC)S(=O)(=O)c1ccc2c(c1)nc(CN(C)C(=O)Nc1ccc(C)c(Cl)c1)n2C` was run?
The survival was 86%.

With `CCOc1ccc2nc(N3CCCC(C(=O)NCc4ccc(C)cc4)C3)sc2c1` (stereo not given) as the molecule, how does the survival read?
Its survival is 71%.

`O=C(c1ccccc1/S(=N/S(=O)(=O)c1ccccc1)N1CCOCC1)N1CCOCC1` (stereo not given) was tested. Which survival did it give?
The survival was 75%.

For `O=C(CCn1c(=O)c2cccn2c2ccc(F)cc21)NCc1ccccc1F`, which survival is on record?
The survival was 45% (active).

How did the survival turn out when `Cc1cccc(OCC(=O)N(Cc2ccc(C(C)C)cc2)Cc2ccco2)c1C` was run?
Its survival is 49%.

For `CC(C)c1ccc(Cc2cn3cc(-c4cc5ccccc5oc4=O)nc3s2)cc1`, which survival is on record?
The survival was 56%.

With `O=C(Nc1ccc2oc(-c3cccnc3)nc2c1)c1ccc(-c2cccc(Cl)c2)o1` as the molecule, how does the survival read?
The survival was 50%.
